# HTR5A inv ag: inverse agonist of human HTR5A in OPRM1-OPRD1 counter-screen | P47898 | HTR5A cell line, luminescence, inverse agonism | inhibition, % at 9.3 µM | 340,000 compounds, 0.083% hits | AID 504634; in the data active = inhibition mostly above about 23%, no sharp cut-off; inactive = mostly below about 18%;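 note: 0% = cells with DMSO and 100% = no-cell wells with DMSO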
# Target sequence (P47898 whole entry, looked up): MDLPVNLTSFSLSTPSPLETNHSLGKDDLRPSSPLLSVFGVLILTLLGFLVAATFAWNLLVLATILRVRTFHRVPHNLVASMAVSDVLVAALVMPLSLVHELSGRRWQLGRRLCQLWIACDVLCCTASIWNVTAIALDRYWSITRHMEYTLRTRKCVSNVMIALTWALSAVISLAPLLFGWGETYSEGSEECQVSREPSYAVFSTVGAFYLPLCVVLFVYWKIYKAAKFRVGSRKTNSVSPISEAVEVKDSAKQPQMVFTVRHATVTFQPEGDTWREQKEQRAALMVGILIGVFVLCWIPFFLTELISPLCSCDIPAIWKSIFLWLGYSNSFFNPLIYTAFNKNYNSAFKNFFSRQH
# MOR-DOR inv ag: inverse agonist of human OPRM1-OPRD1 heterodimerization | cell-based MOR-DOR heterodimer luminescence, inverse agonism | inhibition, % at 9.3 µM | 340,000 compounds, 0.21% hits | AID 504357; in the data active = inhibition above about 22%, passing the limit was not always enough;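 note: 0% = cells with DMSO and 100% = wells without cells with DMSO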
# MOR-DOR ag-1: agonists of human mu-delta opioid receptor heterodimerization | 340,000 compounds, 0.3% hits | AID 504326 | activation, % at 9.3 µM | cells, OPRM1-OPRD1 heterodimerization, luminescence | P35372+P41143;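 note: 0% = vehicle-treated cells and 100% = reference agonist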
# HTR5A ag ctr: activates human HTR5A in OPRM1-OPRD1 agonist counter-screen; P47898; 340,000 compounds, 0.61% hits; AID 504692; activation, % at 9.3 µM; HTR5A agonist assay, luminescence, cell-based; in the data active = activation mostly above about 9.5%, no sharp cut-off; inactive = mostly below about 7.6%;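 note: 0% = cells with vehicle only and 100% = reference agonist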
# MOR-DOR ag-2: counter-screen for HTR5A agonists: OPRM1-OPRD1 heterodimerization agonism; shares compounds with HTR5A ag ctr; 800 compounds, 13% hits; activation, % at 9.3 µM; U2OS counter-screen cells, complementation luminescence, 3 h
# HTR5A ag conf: HTR5A (human) agonism, confirmation; shares compounds with HTR5A ag ctr; HTR5A agonist cell assay, luminescence; activation, % at 9.3 µM; 800 compounds, 17% hits; AID 504915; in the data active = activation above about 17%;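 note: 0% = cells with vehicle only and 100% = full reference agonist response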
# * marks the source's active call; other numbers are inactive results; . = no result given. The list is not random: actives were taken first. Their share in the collection is about 1.1%. Cut-off read from the data, not from the text of the source, unless noted: active = activation above about 18%; inactive = the rest.
SMILES,HTR5A inv ag,MOR-DOR inv ag,MOR-DOR ag-1,HTR5A ag ctr,MOR-DOR ag-2,HTR5A ag conf
CC(C)(C)c1cc(C(=O)NNc2cc(C(F)(F)F)ccc2Cl)n(Cc2ccccc2)n1,15.3,-88.8,17.7,18.3*,12.2,15.6
Cc1noc(C)c1S(=O)(=O)N(CC(=O)NC(C)c1ccccc1)c1ccc(C(C)C)cc1 (stereo not given),-21.9,-18.5,3.7,-0.7,.,.
Cc1ccccc1-n1c(=O)n(Cc2ccc(C(=O)O)cc2)c(=O)c2[nH]cnc21,6.7,6.0,-1.3,-1.8,.,.
CCOC(=O)c1c(NC(=O)CSc2n[nH]c(N)n2)sc(CC)c1C,-23.9,-18.6,3.2,17.4*,9.0,2.0
CC(C)(C)OC(=O)C[C@@H]1C/C=C\C[C@@H](CC(=O)N(CCO)Cc2ccccc2)C(=O)NC[C@@H](c2ccccc2)OC1=O,17.8,29.3,-6.4,-2.6,.,.
CCOC(=O)c1c(-c2ccc(C)cc2)csc1NC(=O)c1cc2ccccc2oc1=O,10.4,7.6,-1.5,17.8*,0.6,-4.7
CC1CCCC(NC(=O)COC(=O)c2cc3ccccc3oc2=O)C1C (stereo not given),12.5,-20.5,4.8,-5.1,.,.
CC(C)c1ccc(NC(=S)NC2CCCCCC2)cc1,-43.5,-19.8,3.6,15.7*,26.9*,4.0
Cc1cccc(C(=O)Nc2sc(C)c(-c3ccccc3)c2C#N)c1,-22.2,-39.7,6.7,16.8*,2.0,3.1
CS(=O)(=O)N1CCCC(C(=O)NCc2ccc(F)cc2)C1 (stereo not given),-20.6,0.4,-0.1,15.8*,16.7,8.1
COc1ccc(OCc2nnc(SC(C)C(=O)Nc3ccc(N4CCOCC4)cc3)n2C)cc1 (stereo not given),4.3,3.4,-0.8,-1.8,.,.
CC(=O)Nc1sc(N/N=C/c2ccc(O)cc2)nc1-c1ccc(C)cc1,-0.3,4.4,-0.8,0.1,.,.
COC(=O)c1c(NC(=O)c2ccccc2C(=O)O)sc2c1CCC2,-9.6,6.5,-1.3,19.8*,0.6,-1.9
CC(C)c1nnc(NC(=O)CCC(=O)Nc2ccc3cn[nH]c3c2)s1,-13.6,9.7,-2.0,-0.6,.,.
O=C(O)C1CCN(S(=O)(=O)c2ccc(Cl)s2)CC1,6.2,8.2,-1.6,-1.6,.,.
COc1ccc(OC)c(/C=C/C(=O)OCC(=O)NCc2cccs2)c1,15.2,18.1,-4.2,-6.1,.,.
Cc1nc2ccccc2n1CC(=O)c1ccc(O)c(O)c1,-64.0,-1.4,0.2,21.8*,0.7,20.5*
C=CCn1c(Br)nc2c1c(=O)[nH]c(=O)n2C,-47.3,-0.6,0.1,17.6*,-0.9,-1.0
O=C(NCc1ccc2c(c1)OCO2)C1CC(=O)N(CCc2ccc(F)cc2)C1 (stereo not given),-48.4,-11.9,1.5,16.3*,-0.9,-3.5
CC1=NNC(=O)/C1=C\c1cn(-c2ccccc2)nc1-c1ccc(Cl)cc1,-75.4,-26.9,5.1,23.3*,-2.0,-4.6
CC(=O)n1cc(CO)c2ccccc21,4.1,5.9,-1.2,2.1,.,.
O=C(O)/C=C/C(=O)Nc1ccc(C2(c3ccc(NC(=O)/C=C/C(=O)O)cc3)c3ccccc3-c3ccccc32)cc1,-100.1,-9.5,1.9,26.4*,3.5,-0.7
O=C(COc1ccc(-c2ccccc2)cc1)N/N=C/c1cc(O)ccc1Br,-20.9,-26.2,4.2,21.6*,254.9*,-1.6
O=C(Cn1cc(CNC(=O)C2CCCCC2)nn1)Nc1cc(C(F)(F)F)ccc1Cl,-0.2,5.2,-0.9,20.3*,-4.5,-16.7
Cc1cccc(C(=O)O/N=C2\CCSc3ccc(C)cc32)c1,9.5,-7.8,1.6,15.4*,7.2,41.2*
SMILES,HTR5A inv ag,MOR-DOR inv ag,MOR-DOR ag-1,HTR5A ag ctr,MOR-DOR ag-2,HTR5A ag conf
CC1CCC(NC(=O)c2ccc(COc3ccccc3)o2)CC1 (stereo not given),-42.1,-6.8,1.2,-0.1,.,.
CC(=O)NC12CC3CC(C1)CC(C(=O)Oc1ccc(N(C)S(=O)(=O)c4cc(C)ccc4C)cc1)(C3)C2,29.8,16.3,-3.1,-12.2,.,.
CCCCCCCCCCOC(=O)Cn1c(COc2ccccc2)[n+](C)c2ccccc21,-59.8,-54.7,9.9,15.2*,15.3,9.8
COc1ccc(C(=O)OCC(=O)NCc2ccc3c(c2)OCO3)cc1S(=O)(=O)N1CCOCC1,4.7,18.9,-3.6,-1.3,.,.
Cc1cc(C(C)(C)C)ccc1OCCCCN1CCCC1,6.9,14.1,-2.3,-5.2,.,.
CC1=NN(c2ccc(C)c(C)c2)C(=O)/C1=C\C=C\c1ccc([N+](=O)[O-])o1,19.5,-75.2,13.8,16.2*,16.3,2.4
CCN(CC)c1c(-c2ccccc2)c2cc(C)ccc2[nH]c1=O,-68.5,-12.0,2.2,26.6*,4.8,2.0
O=C(CNS(=O)(=O)c1ccccc1)N1CCN(c2ccccc2)CC1,-15.3,-13.4,2.4,16.0*,1.1,0.3
Cc1cc(C)nc(SCC(=O)N/N=C\c2sccc2C)n1,-48.4,1.4,-0.2,22.1*,2.1,22.0*
CSc1cccc(NC(=O)N2CCc3ccc(NC(=O)c4ccccn4)cc3C2)c1,-9.9,-7.1,1.4,15.7*,17.6,16.3
COc1cccc(C2CC(=O)Nc3cc4c(cc32)CCC4)c1 (stereo not given),-42.0,0.9,-0.2,14.7*,53.5*,-1.3
CNC[C@H]1Oc2c(NS(=O)(=O)c3ccccc3)cccc2C(=O)N([C@H](C)CO)C[C@@H]1C,-8.2,14.9,-2.7,6.4,.,.
Cc1cccc(/C=N/NC(=O)c2ccc(NC(=O)c3ccc(F)cc3)cc2)n1,-63.6,-100.6,12.5,21.4*,2.7,-1.1
COc1ccc(C(=O)N2CCN(CCc3ccccc3)CC2)cc1[N+](=O)[O-],-46.2,12.3,-2.4,19.2*,0.8,1.6
COC(=O)CCCC1=CC2=CC(=O)C(C)(OC(=O)c3cccs3)C(=O)C2=CN1CCN1CCOCC1 (stereo not given),-14.0,4.2,-0.9,6.8,.,.
COC(=O)c1c(NC(=O)CSc2n[nH]c(N)n2)sc(C)c1C,-0.4,7.7,-1.2,-1.4,.,.
COc1ccc(NC(=O)Cc2nc3ccccc3[nH]2)cc1,-35.4,-46.8,8.3,27.5*,2.5,18.9*
COc1ccc2nc(-c3ccccc3)nc(SC)c2c1,-3.1,11.9,-2.5,0.8,.,.
CC1CC(C)CN(C(=O)Cn2ncc3c([nH]c4ccccc43)c2=O)C1 (stereo not given),10.6,4.8,-0.9,-2.8,.,.
O=C(O)c1ccc2c(c1)N(Cc1ccccc1F)C(=O)c1ccccc1S2=O (stereo not given),-45.2,9.1,-1.7,16.4*,-0.1,-1.6
CC(C)Cn1c(N)c(C(=O)COC(=O)c2ccc(Br)cc2)c(=O)n(C)c1=O,7.2,-21.6,5.0,-2.9,.,.
CCOC(=O)c1ccc(NC(=S)NC(=O)C2CCCC2)cc1,-0.2,-8.1,1.4,0.1,.,.
NC(=O)c1ccc(SCC(=O)NC2CCCCC2)c([N+](=O)[O-])c1,7.8,-14.4,3.0,14.5*,2.2,1.4
O=C(Nc1ccc(F)cc1Cl)C1CCN(C(=O)Nc2ccccc2)CC1,9.4,12.3,-3.8,2.4,.,.
CC(C)c1ccc(NC(=O)CNCC(c2ccccc2)N(C)C)cc1 (stereo not given),-1.2,-1.4,0.3,-5.9,.,.
Cc1cc(C(=O)NCC(c2ccco2)N(C)C)no1 (stereo not given),14.6,6.7,-1.3,-2.9,.,.
CCOC(=O)c1ccc(NC(=S)NC2CCCC2)cc1,12.2,5.1,-1.1,14.9*,4.0,3.6
